# Experimental data from the supplement of paper PMC7411640.
# Structures can show the parent of a compound that is named as a salt.
# Tested on: MDA-MB-468
# Test: phospho-S6 immunofluorescence (DAPI-normalised), per-plate z-score; higher = higher phospho-S6 signal (less pathway suppression)
# Details: 24 h
# Protocol: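 GPCR-targeted compound library (MedChemExpress HY-L006) tested on MDA-MB-468 PTEN-null TNBC cells in 384-well plates at 0.1, 1 or 10 uM, combined with vehicle, GDC0941 450 nM or lapatinib 1 uM, for 24 h. Phospho-S6 (S240/244) immunofluorescence normalised to DAPI and expressed as a per-plate z-score; values are the mean of biological triplicates.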
Structure (SMILES),phospho-S6 immunofluorescence (z-score) (co-treatment: GDC0941 450 nM),phospho-S6 immunofluorescence (z-score) (co-treatment: lapatinib 1 uM),phospho-S6 immunofluorescence (z-score) (co-treatment: vehicle)
CN(C)CCSSCCNC(=O)C1CCN(C(=O)CSc2ccc(Cl)cc2)CC1 [6H05 (trifluoroacetate)] (compound 10 µM),-1.17,2.33,-0.23
CCc1ccc(OCc2ccccc2C(=O)Nc2ccc3nc(C)cc(N)c3c2)cc1 (compound 10 µM),-5.98,-12,-10.4
Cc1nn(C)c2c1C(c1ccc(C(F)(F)F)cc1)C(C#N)=C(N)O2 (centres undefined) (compound 10 µM),-1.17,2.28,2.57
C[C@]12CCC(=O)C=C1CC[C@@H]1[C@@H]2[C@@H](O)C[C@@]2(C)[C@H]1CC[C@]2(O)C(=O)CO [Hydrocortisone] (compound 10 µM),-4.8,-4.13,-2.96
C[C@H](NC(=O)CNC(=O)c1cccc(Cl)c1)c1ccccc1 (compound 10 µM),0.04,0.45,0.46
Cn1c(=O)c2c(ncn2CC(=O)O)n(C)c1=O [Acefylline] (compound 10 µM),0.4,0.37,-0.98
OCCOCCN1CCN(Cc2cccc(Oc3ccccc3)c2)CC1 (compound 10 µM),-0.36,0.35,-1.04
OCCOCCN1CCN(C2=Nc3ccccc3Sc3ccccc32)CC1 [Quetiapine] (compound 10 µM),0.95,-0.32,0.64
Cc1cccc(C#Cc2ccccc2)n1 [MPEP (Hydrochloride)] (compound 10 µM),-0.92,0.68,-0.14
CC(O)Cn1cnc2c1c(=O)n(C)c(=O)n2C (centres undefined) [Proxyphylline] (compound 10 µM),0.64,0.19,-0.72
O=C(Nc1cc(Cl)cc(Cl)c1)[C@H]1CCCC[C@H]1C(=O)O (compound 10 µM),0.83,0.12,0.42
CC(C)(C)NCC(O)c1cc(O)cc(O)c1 (centres undefined) [Terbutaline (sulfate)] (compound 10 µM),0.52,1.51,1.44
CC1OC2(CS1)CN1CCC2CC1 (centres undefined) [Cevimeline (hydrochloride hemihydrate)] (compound 10 µM),0.65,-0.04,0.89
